# High-throughput results: PubChem BioAssay, National Center for Advancing Translational Sciences (NCATS)
# Only some compounds are listed: those with a hit (about 9.3% of all), similar ones and a draw of the others.
# ELG1 genotox: qHTS screen for small molecules that induce genotoxicity in human embryonic kidney (HEK293T) cells expressing luciferase-tagged ELG1; HEK293T ELG1-luciferase reporter, luminescence, 16 h; Potency, µM (titrated, usually from 46 µM), actives largely listed as activators; 330,000 tested, 1.3% active; note: nearly all actives have a fitted effect of over 60% in size
#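 HEK293T cells expressing luciferase-tagged ELG1 were exposed to compound or DMSO vehicle for 16 hr at 37 °C and 5% CO2. Luciferase activity was then measured with ONE-Glo after 30 min at room temperature.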
# FLuc counter: qHTS profiling assay for firefly luciferase inhibitor/activator using purifed enzyme and Km concentrations of substrates (counterscreen for miR-21 project); Luciferin 4-monooxygenase (Photinus pyralis), P08659; purified FLuc, Km substrates, luminescence inhibition; 360,000 tested, 6.9% active; Potency, µM (highest dose often 57.5 µM), hits mostly inhibitors; note: nearly all actives have a fitted effect of over 55% in size
# Target sequence (P08659 whole entry, looked up): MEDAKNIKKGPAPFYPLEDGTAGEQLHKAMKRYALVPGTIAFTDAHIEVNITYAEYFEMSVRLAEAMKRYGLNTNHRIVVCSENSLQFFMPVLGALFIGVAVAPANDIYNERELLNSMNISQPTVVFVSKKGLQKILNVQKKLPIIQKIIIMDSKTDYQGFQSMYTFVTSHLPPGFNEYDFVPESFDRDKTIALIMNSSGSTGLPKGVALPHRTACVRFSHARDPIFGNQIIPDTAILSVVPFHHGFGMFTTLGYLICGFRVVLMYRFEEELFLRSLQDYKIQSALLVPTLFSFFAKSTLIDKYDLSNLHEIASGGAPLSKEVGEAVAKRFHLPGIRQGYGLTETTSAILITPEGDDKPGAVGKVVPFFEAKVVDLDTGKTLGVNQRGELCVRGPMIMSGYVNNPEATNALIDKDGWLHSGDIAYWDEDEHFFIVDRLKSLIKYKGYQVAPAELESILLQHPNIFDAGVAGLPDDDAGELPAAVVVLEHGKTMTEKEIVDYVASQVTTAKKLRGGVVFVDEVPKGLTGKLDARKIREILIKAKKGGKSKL
#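 Biochemical qHTS of compounds, final roughly 60 µM downward over six points, against 10 nM purified firefly luciferase using Km concentrations of substrates (10 uM D-luciferin, 10 uM ATP) in Tris acetate pH 7.5 buffer; luminescence output.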
# Rab9 prom act: qHTS Assay for Rab9 Promoter Activators | Potency, µM (titrated, usually from 9.22 µM), usual class: activators | Huh7 Rab9 promoter-luciferase reporter, luminescence, 24 h | 320,000 tested, 2.8% active; note: nearly all actives have a fitted effect of over 60% in size
#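 Huh7 reporter line, Rab9 promoter upstream of luciferase. Compound exposure 24 h at 37 °C in reduced-serum medium with 10% FBS. Read-out: luminescence.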
# NPC1 promoter act: qHTS Assay for NPC1 Promoter Activators; Huh7 NPC1 promoter luciferase reporter, 24 h; Potency, µM (highest dose often 9.22 µM), hits mostly activators; 320,000 tested, 2.4% active; note: nearly all actives have a fitted effect of over 60% in size
#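 Quantitative HTS used a cell-based reporter: Huh7 cells stably bearing the NPC1 promoter upstream of luciferase were treated with compounds for 24 h, and promoter activation was read as luminescence.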
# SMN2 splice enh: qHTS Assay for Enhancers of SMN2 Splice Variant Expression; HEK293 SMN2-luciferase splicing reporter, luminescence, 30-36 h; Potency, µM (top dose mostly 46.1 µM), most hits filed as activators; 210,000 tested, 2.8% active; AID 1458, 2008; note: nearly all actives have a fitted effect of over 55% in size
#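 qHTS luciferase splicing reporter: luminescence rises when SMN2 exon 7 is included in transfected HEK293 cells. Compound exposure lasted 30-36 h at 37C, with 4.5 mM final sodium butyrate as control, followed by a ONE-Glo read.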
# ELG1 DNA repair: qHTS screen for small molecules that inhibit ELG1-dependent DNA repair in human embryonic kidney (HEK293T) cells expressing luciferase-tagged ELG1; HEK293T ELG1-luciferase reporter, luminescence, 16 h; DNA damage induced by 5-fluorouridine; Potency, µM (highest dose often 46.1 µM), hits mostly inhibitors; 330,000 tested, 2.3% active; note: nearly all actives have a fitted effect of over 55% in size
#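 HEK293T cells expressing luciferase-tagged ELG1 (2,000/well) received 5-Fluorouridine plus compound or DMSO for 16 hr at 37 °C. Luciferase was read by ONE-Glo luminescence after 30 min at room temperature.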
# Numbers stand for hits; - = inactive; ? = inconclusive; . = not tested or not shown; [ ] = remark or other dose. Calls come from the whole dose curve; as a rule, active = well fitted curve in the direction sought with a large enough effect; inconclusive = small, poorly fitted or top-dose-only effect, or another doubt; inactive = no such curve, though single readings can be large; an effect the other way counts as inactive or inconclusive.
SMILES,ELG1 genotox,FLuc counter,Rab9 prom act,NPC1 promoter act,SMN2 splice enh,ELG1 DNA repair
O=c1c2ccccc2nc(-c2ccc(Br)cc2)n1Cc1ccccc1,-,-,-,-,-,-
O=C(NCC(=O)N1CCCCC1)c1sc2ccccc2c1Cl,?,8.5µM,2.2µM,1.8µM,.,?
CC(c1ccccc1)N1C(=O)c2ccc(C(=O)Nc3ccccc3C(=O)O)cc2C1=O (stereo unspecified),-,24µM,-,-,.,?
CCOC(=O)Cn1cnc2scc(-c3ccc(C)cc3)c2c1=O,-,-,-,-,.,-
O=C(N/N=C1\CCCc2ccccc21)c1ccc([N+](=O)[O-])cc1,?,6µM,3.5µM,?,14µM,?
O=C(Nc1cccc(S(=O)(=O)N2CCCCC2)c1)c1cc(=O)[nH]c2ccccc12,-,.,.,.,.,26µM
CC(=O)Nc1cccc(/C(C)=N/NS(=O)(=O)c2ccccc2)c1,-,-,-,-,-,-
NS(=O)(=O)c1ccc(CCNC(=O)COC(=O)/C=C/c2ccc(OC(F)F)cc2)cc1,-,-,-,-,.,-
CCC(=O)N(Cc1cc2cc(OC)ccc2[nH]c1=O)c1ccc(C)cc1C,-,-,-,-,-,-
CC1=NN(C(N)=S)C(=O)C1N=Nc1cccc(C)c1 (stereo unspecified),?,?,?,?,.,-
O=C(Nc1ccc(N2CCN(C(=O)c3ccco3)CC2)c(Cl)c1)c1cc2ccccc2o1,-,?,-,-,-,5.17µM
CCOc1ccc(C(=O)c2nc3c(n2O)CCCCC3)cc1,-,-,-,-,-,?
CCOC(=O)c1oc2ccccc2c1CN1CC(C)OC(C)C1 (stereo unspecified),-,-,-,-,.,-
COc1cccc(N=c2oc3ccc(OC)cc3cc2-c2nc3ccccc3[nH]2)c1,.,19µM,.,.,?,.
CN(c1ccccc1)S(=O)(=O)c1cccc(NC(=O)COc2cccc([N+](=O)[O-])c2)c1,-,.,-,-,.,-
Cc1ccccc1NC(=S)NNC(=O)c1ccoc1C,-,-,?,?,-,?
Cc1cccc2c(C(=O)N3CCN(c4ccccn4)CC3)cc(-c3cccc(Br)c3)nc12,-,-,-,-,.,15µM
CCOC(=O)N1CCN(c2ccc(S(=O)(=O)N3CCOCC3)cn2)CC1,-,.,.,.,.,-
O=C(/C=C/c1ccc([N+](=O)[O-])cc1)NCc1ccc2c(c1)OCO2,-,-,-,-,.,?
COc1ccccc1/C=C/C=N/Nc1cccc(C(=O)O)c1,0.65µM,0.54µM,0.13µM,0.11µM,.,?
Cc1ccc(-n2nnnc2SCC(=O)Nc2ccccc2N2CCCCC2)cc1C,-,-,-,-,-,9.2µM
C=CCn1c(SCC(=O)NCCOC)nnc1-c1cc2c(s1)CCC(CC)C2 (stereo unspecified),-,9.5µM,-,-,-,?
COCCOC(=O)c1c(NC(=O)CSc2cccc[n+]2[O-])sc(C(N)=O)c1C,-,-,-,-,-,-
CC(=O)Nc1ccc2cc3ccc(NC(C)=O)cc3nc2c1,?,11µM,?,?,.,?
COc1ccc(/C=C/C(=O)c2cc(Cl)ccc2O)c(OC)c1,-,11µM,-,?,.,?
SMILES,ELG1 genotox,FLuc counter,Rab9 prom act,NPC1 promoter act,SMN2 splice enh,ELG1 DNA repair
Cc1cc(-c2csc(NC(=O)c3ccc(=O)n(C)n3)n2)c(C)n1CC1CCCO1 (stereo unspecified),-,-,-,-,-,-
N#C/C(=C/c1ccco1)c1nc2ccccc2s1,16µM,1.9µM,3.5µM,-,?,?
O=C(O)c1cccc(NS(=O)(=O)c2ccc(C3CCCCC3)cc2)c1,-,27µM,-,-,-,-
COc1cccc(NC(=O)C(=S)NC2CCCCC2)c1,?,2.4µM,0.79µM,2µM,3.5µM,?
Clc1ccccc1-c1nnc(COc2ccccc2)o1,.,21µM,.,.,13µM,.
Cc1cc(C)cc(-n2nnc(-c3nc(-c4ccc5c(c4)OCO5)no3)c2C)c1,.,-,.,.,.,.
Cc1cccc(N2CCN(C(=O)C3COc4ccccc4O3)CC2)c1C (stereo unspecified),-,?,-,-,-,?
